Test results taken from PubChem BioAssay AID2751 (The Scripps Research Institute Molecular Screening Center, 2010).
Among all 320,000 compounds or so, about 2,200 (0.69%) were called active. Cut-off read from the data, not from the text of the source: active = inhibition above about 43%; inactive = the rest. The list comes from a sample in which actives are over-represented; it also holds similar structures and randomly drawn compounds.

biological target: Prolyl endopeptidase-like (Homo sapiens) (UniProt Q4J6C6); assay: human PREPL activity-probe blockers – biochemical, fluorescence polarization, primary screen (AID 2751); details: recombinant PREPL, fluorescence polarization activity-based probe; at 5.96 µM; active compounds read high;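 note: 0% = enzyme with DMSO and 100% = wells lacking enzyme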
Sequence (Q4J6C6 whole entry, looked up): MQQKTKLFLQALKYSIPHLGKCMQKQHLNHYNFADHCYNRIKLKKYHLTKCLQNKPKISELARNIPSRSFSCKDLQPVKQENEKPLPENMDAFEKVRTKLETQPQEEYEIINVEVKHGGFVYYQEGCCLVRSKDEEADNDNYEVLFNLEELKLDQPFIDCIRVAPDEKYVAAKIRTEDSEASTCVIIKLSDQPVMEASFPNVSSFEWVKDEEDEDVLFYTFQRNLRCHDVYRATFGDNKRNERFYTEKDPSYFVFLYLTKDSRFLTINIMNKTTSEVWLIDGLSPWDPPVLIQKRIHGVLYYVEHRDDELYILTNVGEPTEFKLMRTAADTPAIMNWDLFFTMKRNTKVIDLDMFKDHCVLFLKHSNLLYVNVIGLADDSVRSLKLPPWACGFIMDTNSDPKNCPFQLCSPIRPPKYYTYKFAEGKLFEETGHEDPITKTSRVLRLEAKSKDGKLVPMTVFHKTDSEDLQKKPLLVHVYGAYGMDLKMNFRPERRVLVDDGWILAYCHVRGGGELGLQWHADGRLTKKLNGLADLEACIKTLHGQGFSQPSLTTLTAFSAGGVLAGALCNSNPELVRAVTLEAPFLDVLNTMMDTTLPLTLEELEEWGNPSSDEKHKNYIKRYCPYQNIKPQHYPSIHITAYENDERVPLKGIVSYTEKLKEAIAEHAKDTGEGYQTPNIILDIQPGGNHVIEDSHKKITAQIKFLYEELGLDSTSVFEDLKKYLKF

inhibition, inactive:
CC(OC(=O)/C=C/c1ccccc1)C(=O)NC1CCCCC1C (stereo not given) -7.55%
CN(CC(=O)Nc1ccc(Cl)c(C(F)(F)F)c1)C(=O)CCC(=O)c1ccccc1 1.31%
Cc1cccc2nc(CNc3ccc(F)cc3)cn12 -2.47%
COc1ccc(/C=N/N=C/c2c[nH]c(=O)c(C#N)c2Nc2ccccc2)cc1 5.21%
CCN(C(=O)COC(=O)C1CCN(S(=O)(=O)c2ccc(C)c(C)c2)CC1)C1CCS(=O)(=O)C1 (stereo not given) 16.8%
C[C@H](NC(=O)c1ccccc1Cl)C(=O)OCC(=O)N1CCN(c2ccccc2)CC1 13.3%
NC(=O)c1cc2ccccc2o/c1=N/NC(=O)c1cccc(F)c1 11.6%
CCN(CC)CCn1c2c(c(SCC(=O)Nc3ccc(C(C)C)cc3)nc1=O)CCC2 23.1%
O=C(Nc1ccc(Cl)cc1)N1CCc2[nH]c3ccccc3c2C1 14.6%
CC(Oc1ccc(F)cc1)C(=O)Nc1ccccc1C(=O)NC1CC1 (stereo not given) -10.5%
CCOC(=O)c1ccc(N/C(=N/S(=O)(=O)c2ccccc2)c2ccccc2)cc1 -3.53%
CCOc1ccc(N2C(=O)/C(=C/c3ccc(C)o3)N(C)C2=S)cc1 6.35%
CC(C)(C)C(=O)N1CCC[C@@]1(CO)C(=O)O 6.21%
CC(=O)Nc1ccc(S(=O)(=O)Nc2ccc(N3CCOCC3)c(F)c2)cc1 13.1%
O=C(C1Cc2ccccc2CN1C(=O)c1ccco1)N1CCN(c2ccccc2)CC1 (stereo not given) 12.9%
O=S(=O)(c1ccccc1)N1CN(Cc2ccc(F)cc2)c2nc3ccccc3nc21 -7.37%
CC1CCN(C(=O)c2ccc(CSc3ccc(Cl)cc3)cc2)CC1 18.7%
O=C(COC(=O)c1ccc(Cl)nc1)NCc1ccc2c(c1)OCO2 8.45%
COC(=O)[C@]1(CC(C)C)N[C@H](c2ccc(SC3CCCCC3)cc2)[C@@H]2C(=O)N(C)C(=O)[C@@H]21 2.32%
COc1ccc(CC(=O)N[C@@H](CCSC)c2nc3ccccc3[nH]2)cc1 5.96%
Cc1ccc(S(=O)(=O)C2C(=O)NC3(C)CC2c2ccccc2O3)cc1 (stereo not given) -1.08%
Cc1ccc(C(=O)NNC(=O)CSc2nnc3ccccn23)cc1 -1.75%
O=C(CN1CCOCC1)Nc1c2c(nc3c1CCC3)CCC2 -8.04%
CN1CCC(OC(=O)COc2ccc(Cl)cc2Cl)CC1 -6%
CCC(=O)Nc1ccc(C(=O)N2CCN(C(=O)c3ccco3)CC2)cc1 -4%
O=S(=O)(O)CCN1CCOCC1 25.7%
O=C(CN1CCN(c2ccc(F)cc2)CC1)Nc1ccccc1 9.77%
CCCC(C(=O)NCc1ccco1)N(C(=O)CNS(=O)(=O)c1ccccc1)C1CCCC1 (stereo not given) -3.85%
C=CCOc1ccc(/C=C/C(=O)OCC(=O)NC(C)c2ccc(F)cc2)cc1 (stereo not given) 5.51%
CCCC[C@@H]1CN=C(N)N1CCc1cccc(F)c1 -6.23%
c1ccc2c(NCC3CCCO3)nc(-c3ccncc3)nc2c1 (stereo not given) 5.66%
CC(CNc1ccc([N+](=O)[O-])cc1)NC(=O)c1ccccc1Br (stereo not given) 4.76%
C=CCNC(=O)c1sc(SC)cc1-c1ccc(Cl)cc1 1.62%
Cc1cccnc1NC(=O)c1cccc(S(=O)(=O)N2CCN(c3ccc(F)cc3)CC2)c1 -7.81%
O=C(Nc1cccc(S(=O)(=O)N2CCOCC2)c1)C12CC3CC(CC(C3)C1)C2 12.3%
CCC(=O)N1c2ccc(S(=O)(=O)NCc3ccco3)cc2CC1C (stereo not given) -3.18%
COP1(=O)C[C@@H](O)[C@@H](O)[C@@H](COCc2ccccc2)O1 (stereo not given in full) -5.04%
CC[C@H]1CN2CCc3cc(OC)c(OC)cc3[C@@H]2C[C@@H]1C[C@H]1NCCc2cc(OC)c(OC)cc21 17.4%
O=C1NC(Cc2ccc(O)cc2)c2nc3ccc(Cl)cc3c(=O)n2-c2ccccc21 (stereo not given) 12.8%
O=C1CSc2ccc(C(=O)NCc3ccccn3)cc2N1 4.19%
O=C(OCc1nc2ccccc2[nH]1)C1CCCCC1 10.5%
O=C(Nc1ccc([N+](=O)[O-])cc1)C1CC12CCC2 (stereo not given) 1.87%
COC(CNC(=O)Cn1ncc2ccsc2c1=O)OC 6.98%
COc1c(O)ccc2c1CN1CCc3cc4c(cc3C1C2)OCO4 (stereo not given) 16.4%
Cc1ccc(/C=N/NC(=O)c2cc3ccccc3cc2O)o1 13.4%
O=C1c2ccccc2C(=O)c2c1cccc2N1CCN(Cc2ccccc2)CC1 34.3%

inhibition, active:
COc1ccc2cc1Oc1ccc(cc1)C[C@H]1c3cc(c(OC)cc3CCN1C)Oc1c(O)c(OC)cc3c1[C@H](C2)N(C)CC3 59%
CCN1/C(=C\c2ccc3ccccc3[n+]2CC)Sc2cc(C)ccc21 52.8%
Oc1c(CN2CCCC2)cc(COCc2ccccc2)c2cccnc12 63.8%
COc1cc2c(cc1O)[C@H](Cc1ccc(Oc3cc(C[C@@H]4NCCc5cc(OC)c(O)cc54)ccc3O)cc1)NCC2 46.2%
Cc1nc([N+](=O)[O-])nn1C12CC3CC(CC(Br)(C3)C1)C2 45.5%
CCN(CC)c1ccc2cc(C(N)=O)/c(=N\NC(=O)c3ccncc3)oc2c1 48.4%
CC[C@@H](C)[C@@H]1CN([C@@H](C)CN2CCC[C@H]2CN2C(N)=NC[C@H]2C(C)C)C(=N)N1CCc1ccc(Cl)c(Cl)c1 63.3%
O=C1N=C(N2CCc3ccccc3C2)S/C1=C\c1ccc(O)cc1 47.4%
CC1CCN(C(=O)c2ccc3c(c2)NC(=O)CN3)CC1 57.5%
Nc1c(C(=O)c2cccs2)sc2nsc(SCCN3CCCCC3)c12 48.1%
COc1ccc2cc(C(=O)C3CCCN(C(=O)c4sc(C)nc4C)C3)ccc2c1 (stereo not given) 47.9%
CC(C)n1cnc2c(NCc3ccccc3)cc(OCC3CCN(C)CC3)cc21 83.8%
O=S(=O)(O)Oc1c[nH]c2ccccc12 44.5%
C[C@@H](CN1CCC[C@H]1CN1C(N)=NC[C@@H]1Cc1ccccc1)N1C[C@@H](Cc2ccccc2)N(CCCC2CCCC2)C1=N 54.6%
